Screens as filed in PubChem BioAssay.
Only some compounds are listed: those with a hit (about 7% of all), similar ones and a draw of the others.
IL-1B inflam inh – blocks inflammasome-driven IL-1 beta release; THP-1 LPS/ATP IL-1B secretion, AlphaLISA, 16 h; active compounds read low; activity change, % at 57.5 µM; 4.7% of 360,000 active; in the data active = activity change below about -50%; inconclusive = mostly about -30% to -49%; also: % is scaled to controls: 0 for no effect and ±100 for the full control effect
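THP-1 cells pretreated 1 hr with compounds (up to 57.5 uM final), then stimulated with LPS (250 ng/mL final) plus ATP (1.25 mM final); secreted IL-1B measured by AlphaLISA after 16 hr, decreased signal indicating inhibition.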
ATXN viability – reduces viability in counter-screen for ATXN expression inhibitors. S2 cells (HEK-293 line with an ATXN2-luciferase reporter) viability, CellTiter-Fluor protease fluorescence, 24 h. 0.49% of 400,000 active. Potency, µM (doses to about 56.7 µM), most hits filed as cytotoxic; also: potency is read from the fitted curve at half-maximal effect; nearly all actives have a fitted effect of over 40% in size
Integrin act MD – integrin-mediated muscular dystrophy alleviation activation; alpha7betagal myoblasts, beta-gal FDG fluorescence, 48 h; Potency, µM (top dose mostly 38.3 µM), inactives show at the top dose activation, usual class: activators; 0.064% of 350,000 active; AID 624291;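 also: potency is read from the fitted curve at half-maximal effect; 100% = response of the positive control SU9516; nearly all actives have a fitted effect of over 60% in size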
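Alpha7betagal+/- myoblasts (passage 13) were plated 16-24 hr, then exposed to compounds (1:260 dilution of DMSO stock) for 48 hours at 37C. After MPER lysis, β-galactosidase reporter activity was read as FDG fluorescence (ex 480/em 540) after 30 minutes.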
D3 ag – activates the human D3 dopamine receptor; D3R DiscoveRx beta-arrestin cells, luminescence, 90 min; max activation, %; P35462; 0.58% of 410,000 active; in the data active = max activation above about 30%; also: 0% is about no effect
Target sequence (P35462 whole entry, looked up): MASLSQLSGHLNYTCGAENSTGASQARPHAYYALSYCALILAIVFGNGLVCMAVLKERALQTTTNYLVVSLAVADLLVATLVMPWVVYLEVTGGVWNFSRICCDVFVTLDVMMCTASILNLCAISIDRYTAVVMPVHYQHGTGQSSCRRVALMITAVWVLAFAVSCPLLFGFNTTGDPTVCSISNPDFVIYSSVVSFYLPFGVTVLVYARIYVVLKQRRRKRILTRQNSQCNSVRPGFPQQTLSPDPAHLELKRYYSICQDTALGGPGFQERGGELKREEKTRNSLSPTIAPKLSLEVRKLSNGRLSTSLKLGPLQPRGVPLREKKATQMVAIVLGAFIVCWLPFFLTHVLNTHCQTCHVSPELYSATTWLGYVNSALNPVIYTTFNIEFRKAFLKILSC
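Agonist-mode cell screen: cells plated at 1500/well and incubated overnight at 37 °C, then exposed to library compounds for 90 min at 37 °C. Detection reagent was added for 30–60 min at room temperature, and luminescence was read.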
ATXN2 expr inh – inhibitors of ATXN2 expression. HEK-293 ATXN2-luciferase reporter, luminescence, 24 h. Potency, µM (series often up to 57 µM), for the others: at the highest dose activity change, negative = inhibition, usual class: inhibitors. 0.72% of 360,000 active. AID 1745845; also: potency is read from the fitted curve at half-maximal effect; % is scaled to controls: 0 for no effect and ±100 for the full control effect; nearly all actives have a fitted effect of over 55% in size
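qHTS (up to 57 uM final) was run with 24 h compound exposure of reporter cells at 37 °C. Each well was multiplexed: SteadyGlo luminescence measured ATXN2-luciferase expression after a fluorogenic Gly-Phe-AFC viability readout (25 uM final).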
DRD3 antagonist – blocks the human D3 dopamine receptor; P35462; D3R cells, DiscoveRx beta-arrestin luminescence, antagonist mode; active compounds read low; max response, negative = inhibition, %; 2.5% of 360,000 active; AID 652054; in the data active = max response below about -50%; inconclusive = no clear call, values can overlap the other calls; also: % is scaled to controls: 0 for no effect and ±100 for the full control effect
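Cells plated overnight at 1500 cells/well, then exposed to library compounds with dopamine controls for 90 minutes at 37 degrees C. DiscoveRx reagent added for 30–60 minutes at room temperature; luminescence read, quantitative HTS format.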
The depositor's hits bear a star; i = inactive; u = inconclusive; x = no result given; ! = a repeat was not active. Unless noted, calls follow the shape of the dose curve; as a rule, active = well fitted curve in the direction sought with a large enough effect; inconclusive = small, poorly fitted or top-dose-only effect, or another doubt; inactive = no such curve, though single readings can be large; an effect the other way counts as inactive or inconclusive.

SMILES	IL-1B inflam inh	ATXN viability	Integrin act MD	D3 ag	ATXN2 expr inh	DRD3 antagonist
Cc1ccc2c(c1)C1CN(C)CCC1N2C(=O)COc1ccc(N(C)C(=O)c2ccccc2)cc1 (stereo not drawn)	0	i	-26%	-8	14%	-6
C#CCN(C[C@@H]1[C@@H](OC(=O)NCc2ccc(OC)c(OC)c2)[C@@H](OC(=O)NCc2ccc(OC)c(OC)c2)Cn2c(=O)ccc(=O)n21)S(=O)(=O)c1ccc(C)cc1	-106*	20µM*	-43%	-1	u	21
O=C(C1=C[C@@H](C2CCCCC2)C[C@@H](OCc2ccc(CO)cc2)O1)N1CCN(Cc2ccc3c(c2)OCO3)CC1	-63*	u	-41%	-48	u	-13
O=S(=O)(Nc1cc(Cl)ccc1-n1cncn1)c1cc(Br)ccc1Br	-54*	u	30%	10	u	17
O=C(O)c1cc(N/N=C/c2ccc3c(c2)OCO3)ccc1Cl	1	i	-33%	9	36%	56
Cc1cc(C)n(-c2nc(NCC3CCCO3)c3c4c(sc3n2)COC(C)(C)C4)n1 (stereo not drawn)	-51*	i	19%	-17	-9%	-26
CCOC(=O)c1c(C)c(C(=O)N2CCN(c3ccccc3)CC2)c(C)n1C	-69*	i	-6%	3	3%	1
CCN(CC)CCNC(CC(=O)Nc1ccc(Cl)cc1Cl)C(=O)O (stereo not drawn)	-12	i	-16%	-5	0%	u
Cc1ccc(-c2nc(C(=O)NCC3CCCO3)cc3c2[nH]c2ccccc23)cc1 (stereo not drawn)	-60*	u	7%	12	u	80
O=C(Nc1ccc(Cl)c(C(F)(F)F)c1)[C@@H]1CC=C[C@@H]2CCN(Cc3ccccc3)C(=O)[C@@H]21	-16	i	27%	-32	2%	-5
O=C(Cn1cnc([N+](=O)[O-])c1)NCCc1ccccc1	-10	i	0%	-6	-5%	u
COc1ccc(C[C@@H]2OC3(C=CC(=O)C=C3)O[C@H]2Cc2ccc(OC)cc2)cc1	-77*	x	-57%	-13	u	-118*
Brc1ccc(OCc2ccccc2)c(CNCc2ccncc2)c1	-59*	u	-24%	-40	u	-62*
COc1ccc(NS(=O)(=O)c2c(F)cc(F)c(Cl)c2F)cc1S(=O)(=O)N1CCCCC1	-53*	i	18%	1	-8%	-7
CCC(C)(C)N1CC(=O)N(Cc2ccccc2)C(c2ccc(OC)cc2)C1=O (stereo not drawn)	-8	i	4%	1	-2%	-52*
C=C1CCC[C@]2(C)C[C@H]3OC(=O)C(CN(C)CC(OC)OC)[C@H]3CC12 (stereo partly drawn)	-92*	i	-62%	-3	-22%	10
Cc1nn(-c2ccc(C(=O)N3CCN(S(=O)(=O)c4ccccc4C(F)(F)F)CC3)cc2)c(C)c1Cl	-13	i	u	112*	-12%	2
CN(CC(=O)Nc1ccc(F)cc1)C(=O)COC(=O)/C=C/c1cccs1	7	i	-28%	10	-4%	4
CCN1CCCC1CNC(=O)c1ccc2c(c1)NC(=O)/C(=C\c1ccc(OC)c(OC)c1)S2 (stereo not drawn)	26	x	-46%	-18	x	-22
CCOC(=O)C1(Cc2cccc(OC)c2)CCN(Cc2cccn2-c2nccs2)CC1	-77*	i	-17%	-12	-13%	-16
COc1ccccc1N1CCN(CC(=O)N2N=CCC2c2ccccc2)CC1 (stereo not drawn)	11	i	25%	-14	x	-13
CCOc1ccc(S(=O)(=O)Nc2cc3c(C(=O)OC)c(COC)oc3c3ccccc23)cc1	x	u	x	-2	u	x
Oc1c(Br)cc(Br)c2cccnc12	44	u	x	-77	22µM*!	-29
CC(=O)CC1(O)C(=O)Nc2ccccc21 (stereo not drawn)	11	i	-10%	1	3%	15
CN(C)c1ccc(CNC(=O)C2CCN(S(=O)(=O)c3ccc4[nH]c(=O)ccc4c3)CC2)cc1	x	i	x	1	12%	x
SMILES	IL-1B inflam inh	ATXN viability	Integrin act MD	D3 ag	ATXN2 expr inh	DRD3 antagonist
CC1=C(C(=O)OC(C)C)C(c2cccs2)C(C(=O)OC(C)C)=C(C)N1	-73*	i	16%	4	-18%	36
O=C(OCC(=O)N1CCCC1=O)c1ncc(Cl)c(Cl)c1Cl	-13	i	-2%	-2	6%	12
Cc1cc(C(=O)Nc2cccc3ccccc23)c(C)o1	-11	i	7.9µM*	-10	16%	-27
CC(C)(C)NC(=O)C(c1cccs1)N(Cc1cccs1)C(=O)c1ccc(CN2CCOCC2)o1 (stereo not drawn)	-18	i	9%	-2	-13%	-28
COc1ccc(NC(=O)CN2CCN(CC(=O)Nc3ccccc3Cl)CC2)cc1Cl	-51*	i	4%	-1	-12%	-11
COc1cccc(CNS(=O)(=O)c2cc3c(cc2C)NC(=O)CO3)c1	0	i	-18%	3	0%	16
CCN(C[C@H]1N[C@@](CC)(C(=O)OC)[C@H]2C(=O)N(Cc3ccccc3)C(=O)[C@@H]12)C(=O)c1ccc(F)cc1	-12	i	0%	28	4%	24
O=[N+]([O-])c1ccc2nc(Cl)nc(-c3ccccc3)c2c1	-5	i	2%	-1	x	-56*
O=C(O)C1C2CCC(O2)C1C(=O)Nc1ccccc1Br (stereo not drawn)	34	i	3%	-5	x	-7
CC(C)OC(=O)c1cccc(C(=O)OCc2ccco2)n1	-74*	i	-49%	-1	-3%	-20
O=C(COc1ccccc1)Nc1ccccc1OCc1cc(=O)n2ccccc2n1	x	x	x	2	x	x
C=CCN(C/C(=N\O)c1sc(C(=O)OCC)nc1C)c1cccc(Br)c1	12	i	-43%	63*	-26%	4
COc1ccccc1CN1CC(C(=O)NCc2cnn(C)c2)CCC1=O (stereo not drawn)	1	i	-1%	6	6%	6
COCCn1c(C)cc(C(=O)COC(=O)c2c(C)nn(Cc3ccccc3)c2C)c1C	-16	i	-33%	2	-15%	7
COc1ccc2c(c1)nc(SCC(=O)c1ccc(Br)s1)n2C	-2	i	0%	2	-5%	9
COc1cc(COCC(O)CN2CCCCC2C)cc(OC)c1OC (stereo not drawn)	-11	i	34%	-6	-4%	0
COc1cc(OC)cc(C(=O)NCC(=O)OCC(=O)/C=C2/N(C)c3ccccc3C2(C)C)c1	-60*	u	0%	17	-23%	29
O=C(COC(=O)c1cnccn1)c1ccc(Cl)cc1	0	i	-12%	-3	-37%	2
COCCN(CCOC)S(=O)(=O)c1ccc(C(=O)Nc2nnc(C3CC3)o2)cc1	5	i	-29%	-14	2%	-53*
CCOC(=O)C1CCN(Cc2cccc(Oc3ccc(Cl)cc3)c2)CC1	0	i	-59%	6	-13%	u
CC(=O)OCC(=O)C1(O)CCC2C3CCC4=CC(=O)CCC4(C)C3(F)C(O)CC21C (stereo not drawn)	-53*	i	9%	-4	-5%	-24
O=C(c1ccccc1)c1ccc(NCCCn2ccnc2)c([N+](=O)[O-])c1	-74*	i	-2%	-6	0%	u
CCC(=O)Nc1cc(C(=O)NCc2ccc(C)cc2)ccc1S(=O)(=O)c1ccc(C)cc1	x	x	x	-12	x	x
